LASV entry inh: qHTS for Inhibitors of binding or entry into cells for Lassa Virus; Lassa virus pseudotype entry inhibition, cell reporter; Potency, µM (highest dose often 37.9 µM), inactives show top-dose activity change, negative = inhibition, usual class: inhibitors; hit rate 1.2% among 300,000; AID 540256, 2011; calls by dose curve; tested in HEK293 cells; note: potency is the fitted concentration of half-maximal effect; % is set by controls: 0 for no effect and ±100 for the full control effect; nearly all actives have a fitted effect of over 50% in size
Marburg entry inh: qHTS for inhibitors of binding or entry into cells for Marburg Virus; Marburg virus pseudotyped entry inhibition, cell reporter; Potency, µM (top dose mostly 37.8 µM), inactives show at the top dose activity change, negative = inhibition, actives largely listed as inhibitors; hit rate 1.8% among 300,000; AID 540276, 2011; calls by dose curve; tested in HEK293 cells; note: potency is the fitted concentration of half-maximal effect; % is set by controls: 0 for no effect and ±100 for the full control effect
Cycloheximide cs: Cycloheximide Counterscreen for Small Molecule Inhibitors of Shiga Toxin | cell reporter, cycloheximide protein synthesis inhibition counterscreen | max response, % | hit rate 12% among 300,000; in the data active = max response mostly above about 13%, no sharp cut-off; inactive = mostly below about 14%; note: read at 38.3 µM for the half of the compounds with a filed dose; 0% is about no effect
Shiga inhibitor: A qHTS for Small Molecule Inhibitors of Shiga Toxin | Vero cells, Shiga toxin protein synthesis inhibition reporter | inhibition, % at 38.7 µM | hit rate 9.2% among 290,000; in the data active = inhibition mostly above about 28%, no sharp cut-off; inactive = mostly below about 43%; note: 0% is about no effect
An asterisk follows results filed as active; ? = inconclusive; / = no result given; + = active, no number; [ ] = remark or other dose. An excerpt weighted towards active compounds, which were near 12% of everything screened.

SMILES | LASV entry inh | Marburg entry inh | Cycloheximide cs | Shiga inhibitor
CCc1ccc(NC(=O)C(=O)N/N=C(\C)CC(=O)Nc2ccccn2)cc1 | 23.2% | ? | 35.5* | 47.8*
S=c1[nH]nc(CCc2ccccc2)n1-c1ccccc1 | 3.9% | 9.5% | 3.1 | -5.4
O=C(CCS(=O)(=O)c1ccccc1)N1CCOCC1 | 14.3% | 11.9%[46.1 µM] | 31.4* | 52.5
CCn1c2ccccc2n2c(=O)c(=O)n(CC(=O)Nc3ccc(C(C)C)cc3)nc12 | 1.2% | ? | 12.0 | 2.8
O=C(Nc1ccc(Cl)cc1)C1=Cc2ccccc2OC1 | ? | ? | 82.9* | 67.6*
Cc1ccc(SCC(=O)N2CCN(c3ccccn3)CC2)cc1 | 10.5%[46.1 µM] | 26.3%[46.1 µM] | 18.1* | 52.2*
CCc1ccc(N2C(=O)Cc3c2nc(N)c(C#N)c3N)cc1 | 22.2%[14.3 µM] | 18.2% | 23.3* | 113.6*
O=C(N/N=C(\c1ccccc1)c1ccccn1)c1cccc([N+](=O)[O-])c1 | / | / | 4.9 | -4.5
CN(C)/C=N/c1ncc(C(=O)c2ccccc2)s1 | ? | -5.3% | 52.4* | 66.4*
CCOC(=O)C1C(=O)OC(C)(C)C1C(CC)C(=O)c1c(C)cc(C)cc1C (centres undefined) | / | / | -3.3 | -12.5
O=c1oc(-c2ccccc2NS(=O)(=O)c2ccc(F)cc2)nc2ccccc12 | 1.3% | -2.2% | -2.6 | -6.3
O=C(COC(=O)c1c[nH]c2ccccc12)Nc1ccccc1 | 8.4% | -14.4% | / | /
Cc1ccc2c(CN3CCC(C)CC3)cc(=O)oc2c1 | ? | -17.5% | 53.2* | 151.5*
N/C(=N\N=C\c1cccc([N+](=O)[O-])c1)c1nonc1N | / | / | 49.7* | 75.7*
COc1cnn(-c2ccc(C)cc2)c(=O)c1Br | 5.1%[46.1 µM] | ? | 39.3* | 61.1
O=C(CSc1ccccn1)N/N=C/C=C/c1ccccc1 | -18.0% | 7.2% | 32.4* | 89.7*
COc1ccc(CNC(=O)c2ccc(-c3ccccc3)cc2)cc1 | ? | 2.1% | 45.1* | 79.3*
Brc1cccc2sc(N3CCN(c4ccccc4)CC3)nc12 | 10.3% | -28.5%[46.1 µM] | 24.0* | 30.0*
CCCOc1c(Cl)cc(C(=O)Nc2ccc3c(c2)OCO3)cc1OCC | ? | ? | -1.5 | -4.3
CCOC(=O)CSc1nc(CC)nc2ccccc12 | -6.3% | -1.8% | 2.1 | -6.7
CCc1nc(SCC(=O)Nc2ccc(NC(C)=O)cc2)n[nH]1 | 6.7%[46.1 µM] | 13.8%[46.1 µM] | / | /
CCCN(CCC)C(=O)Cn1c(=O)n(-c2cccc(C(F)(F)F)c2)c(=O)c2c(C)c(C)sc21 | -1.3%[46.1 µM] | -15.6%[46.1 µM] | / | /
O=C(NCC1CCCO1)C1=CC2=NC(=S)N(c3ccccc3)C(=O)C2C=C1 (centres undefined) | / | -14.0% | / | /
CCN(CC)CCCn1c2c(c(SCC(=O)N3CCc4ccccc43)nc1=O)CCC2 | -8.7% | ? | / | /
O=C(Nc1nc(-c2ccccn2)cs1)C1CC1 | ? | 3.9% | 31.5* | 42.5*
SMILES | LASV entry inh | Marburg entry inh | Cycloheximide cs | Shiga inhibitor
Cn1c(O)c(C=Nc2ccc(Br)cc2)sc1=O | / | / | 45.4* | 80.4*
COc1ccccc1OCC(=O)N/N=C/c1cccc2cccnc12 | -18.2% | -28.2% | -3.6 | -9.2
O=C(CSc1ccc(Br)cc1)NCC(c1ccco1)N1CCCCC1 (centres undefined) | 17.5% | -6.8% | / | /
COc1ccc2nc(NCCO)[nH]c2c1 | 10.4% | ? | 2.3 | 1.7
CSc1nnc(NC(=O)c2nc(S(=O)(=O)Cc3ccccc3F)ncc2Cl)s1 | ? | ? | 50.9* | 35.7*
O=C(NNC(=O)c1cccnc1SCc1cccc([N+](=O)[O-])c1)c1ccccn1 | ? | 3.16µM* | 4.9 | -9.4
CSCc1ccc(C(=O)NCc2ccc(C)cc2)cc1 | ? | ? | 21.0* | +
Cc1ccccc1NC(=S)NC1(C)CCS(=O)(=O)C1 (centres undefined) | -3.8% | -8.3% | -3.8 | -9.4
CCOC(=O)c1ccc(NC(=O)NCCN2CCCCC2)cc1 | -3.0% | 14.3% | 9.3* | -1.1
Cc1ccc(CNC(=O)c2ccc[nH]2)cc1 | 10.7% | 6.3%[46.1 µM] | -3.6 | 20.2
COc1ccc(CNc2ccc3c(c2)CCC3)cc1Br | / | / | 41.2* | 69.8*
Clc1ccc(-c2csc(N3CCCCCC3)n2)cc1 | / | / | 21.8* | 57.3
Nc1ccc2oc(-c3cccs3)nc2c1 | -0.3% | 0.0% | 45.8* | 86.2*
CCCCOc1ccc(/C=C/C(=O)N(CC)CC(=O)Nc2ccc3c(c2)OCCO3)cc1OC | -19.2% | ? | / | /
COC(=O)c1ccc(CNC(=O)C2CCC(=O)N(CCCc3ccccc3)C2)cc1 (centres undefined) | / | / | 3.2 | -9.6
CCOc1ccc(N2C(=O)C(=O)/C(=C(/O)c3ccccc3)C2c2ccccc2[N+](=O)[O-])cc1 (centres undefined) | 3.0% | ? | -1.5 | 9.1
COc1cc(OC)cc(-c2nc3ccccc3c(=O)n2OC(=O)c2ccccc2C)c1 | 11.2µM* | ? | 6.3 | -10.9
CCN(CC)CCNC(=O)c1cc2c(=O)[nH]c3ccc(C)cc3c2s1 | 17.3%[46.1 µM] | 8.1%[46.1 µM] | / | /
COc1ccc(NC(=O)c2nn(C)cc2[N+](=O)[O-])cc1 | / | / | 15.4* | 35.0
C=CCNC(=O)C(=O)NN=C1CCN(C)CC1 | 11.1% | 3.2% | -0.4 | 5.2
CCCC(=O)Nc1nc2c(s1)COc1ccccc1-2 | / | / | 24.3* | 31.2*
CC(C)(C)C(=O)c1sc(Nc2ccccc2)nc1N | 14.9% | ? | 59.0* | 68.4*
CCOC(=O)c1sc(=S)n(-c2ccc(OC)cc2)c1C | -14.8% | 11.3%[46.1 µM] | 1.1 | 23.5
CSCCC(NC(C)=O)C(=O)Oc1ccc2c3c(c(=O)oc2c1)CCCC3 (centres undefined) | -0.2% | 8.4% | 12.1 | 4.9
COc1ccc(Cc2nnc(SCC(=O)N(C)CC(=O)Nc3ccc(C)cc3)o2)cc1 | 0.8% | -16.2% | / | /
SMILES | LASV entry inh | Marburg entry inh | Cycloheximide cs | Shiga inhibitor
C=CCn1c2ccccc2c2nnc(SC(CC)C(=O)Nc3sc4c(c3C#N)CCCC4)nc21 (centres undefined) | -1.3% | ? | 23.8* | 6.9
CC1(c2ccc3ccccc3c2)NC(=O)N(CC(=O)NCC(C)(C)N2CCOCC2)C1=O (centres undefined) | 1.5% | -5.1%[46.1 µM] | / | /
COc1ccc(O[C@@H]2[C@H](O)CO[C@H]2/C=C/C#Cc2ccccc2)cc1 | / | 7.5%[14.2 µM] | / | /
O=C(CSc1ccc(-c2cccnc2)nn1)N1CCCCC1 | / | / | -6.5 | 1.0
CCC1CCCCN1C(=O)CSc1nnc(-c2cccs2)o1 (centres undefined) | ? | ? | 28.8* | 88.5*
COc1cccc(/C=N/c2nc3ccccc3n2C)c1O | 28.1% | 1.1% | 19.8* | 33.3
S=C(NCCc1ccccc1)NC1CCCCCC1 | ? | -11.5% | 50.8* | 72.9*
O=C(COc1ccccc1)NCCSc1ccccc1 | -10.7% | 9.2% | 14.0* | 39.9
Cc1ccc(Nc2ncnc3sc(C)c(C)c23)cc1 | 4.7% | 4.5% | 24.0* | 78.8*

Source: PubChem (National Center for Advancing Translational Sciences (NCATS))
